High-throughput results: PubChem, National Center for Advancing Translational Sciences (NCATS)
Compounds with a hit are over-represented: about 15% of the library has one in this group of screens.
HCV inh: HCV inhibition | Huh7.5.1 HCVcc-Cre infection, luciferase reporter, 44 h | Potency, µM (doses to about 41.8 µM), without a hit: top-dose activity change, negative = inhibition, hits mostly inhibitors | 340,000 tested, 3.4% active; further: potency means the concentration at half of the fitted maximal effect; on the % scale 0 is the no-effect control and ±100 the full control effect
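1,000 cells/well; 4 h culture; + compound; + HCVcc-Cre (~0.5 moi); 44 h; luciferase substrate, RT 15 min; read 15 sec.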
HCMV inh: inhibitors of human cytomegalovirus | HFF cells, HCMV-luciferase reporter, 72 h; active compounds read low | 410,000 tested, 4.5% active | activity change, negative = inhibition, % at 57.5 µM; in the data active means activity change below about -60%; inconclusive means no clear call, values can overlap the other calls; inactive means above about -39%; further: on the % scale 0 is the no-effect control and ±100 the full control effect
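Compounds were evaluated in HFFs infected with an HCMV luciferase reporter virus (MOI 1 PFU/cell). Luciferase in lysates collected 72 h post infection served as the replication measure.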
SARS PLP yeast: SARS-CoV PLP inhibition in yeast | S. cerevisiae expressing SARS-CoV PLpro, growth rescue | 330,000 tested, 0.19% active | Potency, µM (doses to about 32.9 µM), without a hit: at the highest dose activity, positive = growth rescue, hits mostly activators; calls by dose curve; further: potency means the concentration at half of the fitted maximal effect; 0% is about no effect; nearly all actives have a fitted effect of over 55% in size
Pf growth 96h: inhibits malaria parasite growth, 96 h; P. falciparum luciferase reporter growth, 96 h; Potency, µM (series often up to 28.7 µM), without a hit: top-dose activity change, negative = inhibition, actives largely listed as inhibitors; 320,000 tested, 6.9% active; AID 504834; further: potency means the concentration at half of the fitted maximal effect; on the % scale 0 is the no-effect control and ±100 the full control effect
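Delayed-death screen, second-generation endpoint: infected erythrocytes, 2% hematocrit, 0.05% parasitemia final; 96 hours at 37 C, 5% CO2; luciferase detection reagent; luminescence decrease equals reduced growth.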
Pf growth 48h: P. falciparum growth inhibition at 48 hours (one generation) | P. falciparum luciferase growth in erythrocytes, 48 h | Potency, µM (doses to about 28.7 µM), for inactives: top-dose activity change, negative = inhibition, most hits filed as inhibitors | 310,000 tested, 5.9% active | AID 504832; further: potency means the concentration at half of the fitted maximal effect; on the % scale 0 is the no-effect control and ±100 the full control effect
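Luminescence readout; reporter = integrated firefly luciferase in P. falciparum. RBC culture at 2% hematocrit, 0.1% parasitemia final, 37 C/5% CO2; decreased signal taken as growth inhibition.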
Sm TGR block: S. mansoni TGR enzyme inhibition | purified TGR, DTNB reduction, TNB absorbance 405 nm | Potency, µM (titrated, usually from 114 µM), for inactives: at the highest dose activity change, negative = inhibition, hits mostly inhibitors | 360,000 tested, 3% active | AID 485364; further: potency means the concentration at half of the fitted maximal effect; on the % scale 0 is the no-effect control and ±100 the full control effect; nearly all actives have a fitted effect of over 60% in size
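TGR 20 nM + NADPH 100 uM (dispensed conc.), cpd preinc 15 min RT; start with NADPH (500 uM addition) then DTNB (15 mM addition). Kinetic TNB absorbance, 405 nm filter. Four-parameter Hill fit across titration.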
The depositor's hits bear a star; ? = inconclusive; nt = not tested or not shown; + = active, no number; ! = not confirmed by another sample; [ ] = dose if it differs, or a comment. Unless noted, the call rests on the fitted dose curve; in most records, active means well fitted curve in the direction sought with a large enough effect; inconclusive means small, poorly fitted or top-dose-only effect, or another doubt; inactive means no such curve, though single readings can be large; an effect the other way counts as inactive or inconclusive.

SMILES | HCV inh | HCMV inh | SARS PLP yeast | Pf growth 96h | Pf growth 48h | Sm TGR block
O=C1C2C3C=CC(CC3)C2C(=O)N1c1ccccc1[N+](=O)[O-] (configuration not stated) | 4.0% | 3.8 | 4.8% | -23.8% | 19.5% | 17.8µM*
CC1CC(C)(C)Nc2ccc(OC(=O)c3ccco3)cc21 (configuration not stated) | -3.1% | -107.4* | -17.7% | -11.6% | ? | -32.4%
CC(CCc1ccccc1)NCC(O)COc1ccccc1 (configuration not stated) | ? | -25.7 | 0.2% | ? | 5.22µM* | 6.8%
CC(C)COc1ccc(C(=O)Nc2ccc([N+](=O)[O-])cc2)cc1 | ? | nt | 0.5% | -14.2% | -11.1% | nt
COc1ccc(-n2cnc3c(sc4nc(N5CCOCC5)c5c(c43)CCCC5)c2=O)cc1 | -11.9% | 57.8 | 1.8% | 2.94µM* | -2.2% | -3.0%
COc1ccc(OC)c(NC(=O)CN2C(=O)CC(c3ccco3)Sc3ccccc32)c1 (configuration not stated) | nt | -10.5 | nt | nt | nt | 2.0%
Nc1nnnn1/N=C/c1ccc(O)cc1 | 15.2% | 74.9 | 8.9% | 2.08µM* | nt | -10.3%
Cc1ccc(CS(=O)(=O)Cc2ccc(C(=O)NCCc3ccc(Cl)cc3)o2)cc1 | nt | 9.6 | nt | nt | nt | 2.3%
COc1ccc(S(=O)(=O)N(C)CC(=O)N2CCN(c3ccccc3)CC2)cc1 | 8.1% | -3.2 | 5.1% | 2.0% | -24.2% | -8.5%
CCOc1ccccc1NC(=O)C(=O)N/N=C/c1ccc([N+](=O)[O-])cc1 | 11.6% | ? | -0.8% | 53.8% | 5.4% | -0.2%
COc1ccc(NC(=O)CSc2nc3ccccc3c(=O)n2CCCN2CCOCC2)c(OC)c1 | -2.4% | ? | 0.7% | ? | ? | 2.4%
CC(C)c1ccccc1NC(=O)CSc1n[nH]c(=O)n1C1CC1 | 2.9% | 0.0 | 0.3% | -18.6% | -1.2% | 0.7%
COCCNC(=O)[C@@]1(Sc2ccc(OC)cc2)CC(=O)N[C@@H]1c1ccc(OC)cc1 | nt | -11.8 | nt | nt | nt | nt
C[C@@H](C(=O)Nc1ccc2ccccc2c1)[C@H]1C[C@]1(C)[C@H](NP(=O)(c1ccccc1)c1ccccc1)c1ccccc1 | 5.2%[8.37 µM] | nt | 5.3% | 10.4µM* | ? | -6.6%
CS(=O)(=O)N1CCN(c2ccccc2NC(=O)c2ccc(-c3ccc(Cl)cc3Cl)o2)CC1 | -5.3% | 42.4 | -4.0% | nt | 11.7µM* | ?
Cc1oc(-c2cccc(Cl)c2)nc1CN1CCC(C(=O)NCCCN2CCN(c3cccc(Cl)c3)CC2)CC1 | nt | -5.2 | nt | nt | nt | 2.7%
COc1ccc(OC)c2c1C(=O)c1ccccc1C2=O | -14.2% | 18.9 | -24.6% | 103.5% | -0.5% | -1.6%
C=CCOC(=O)COc1ccc2c3c(c(=O)oc2c1)CCCC3 | nt | -22.0 | nt | nt | nt | nt
O=C(Nc1ccc(OC(F)(F)F)cc1)Nc1cccc([N+](=O)[O-])c1 | ? | -103.6* | -68.8% | ? | 2.62µM* | -10.0%
CCOC(=O)N1CCC(N2Cc3cccc(C(=O)Nc4ccc(N(CC)CC)cc4C)c3C2=O)CC1 | -12.5% | 0.0 | 7.6% | 0.738µM* | ? | -0.6%
CCCN(CCC)CCNC(=O)c1cc2c(=O)oc3ccc(C)cc3c2s1 | nt | 4.7 | nt | nt | nt | -6.1%
FC(F)(F)c1nnc2c(Sc3ccc(Cl)cc3)nc3ccccc3n12 | ? | -102.6* | 0.5% | 13.9% | ? | -20.2%
CC(NS(=O)(=O)c1ccc2[nH]c(=O)c(=O)[nH]c2c1)C(=O)O (configuration not stated) | -2.2% | -92.2* | -0.7% | 12.4% | 21.4% | -4.3%
CCOc1ccc(Nc2sc(C(=O)c3ccc4c(c3)OCO4)c(N)c2S(=O)(=O)c2ccc(C)cc2)cc1 | nt | 0.1 | nt | nt | nt | 0.2%
COc1ccc(CCn2c(C)cc(C(=O)CSc3nnc(N)s3)c2C)cc1 | -26.7% | nt | 0.6% | 9.28µM* | ? | -13.3%
SMILES | HCV inh | HCMV inh | SARS PLP yeast | Pf growth 96h | Pf growth 48h | Sm TGR block
O=c1oc(CCO)cc2ccccc12 | 8.9% | -17.1 | -1.9% | nt | nt | nt
Cc1cc(C)c(C(=O)c2ccc(C(=O)N(C(C)C)C(C)C)cc2)c(C)c1 | ? | -10.8 | -8.9% | ? | nt | -1.9%
O=C(/C=C/c1ccco1)Nc1ccc(N2CCCC2)cc1 | -17.6% | 0.5 | -19.0% | 2.7% | 2.3% | -27.5%
COc1ccccc1Nc1nnc(Cc2ccccc2)c(=O)[nH]1 | -12.1% | 4.0 | 0.4% | 11.7µM* | 21.6% | 2.4%
FC(F)(F)COc1nc(N2CCOCC2)nc(N(c2ccccc2)c2ccccc2)n1 | ? | -86.3* | -22.1% | 24.1% | 3.29µM* | 3.2%
COC(=O)C1=C(N)Oc2cc(C)n(CCCn3ccnc3)c(=O)c2C1c1cccc(Cl)c1 (configuration not stated) | 12.9% | 40.4 | 3.5% | nt | 5.86µM* | 4.3%
CC(C)NCC(O)COc1ccc(CCOCC2CC2)cc1 (configuration not stated) | 0.5%[8.37 µM] | -37.2 | -23.4% | 3.38µM*! | 13.5µM*! | -15.0%
COc1ccc2c(c1)cc(C(=O)N[C@H](C(=O)N1CCC(C(=O)O)CC1)C(C)C)n2C | 11.6% | -24.8 | -0.7% | 5.0% | -10.2% | 10.6%
CC(C)CN1CCC(=O)N([C@H](CSc2ccccc2)Cc2ccccc2)CC1 | ? | 17.0 | 1.8% | 13.1µM* | ? | ?
CC(C)c1ccc(CNCCCSc2ncccn2)cc1 | 9.4% | -15.6 | -1.3% | 13.1µM* | 5.2% | -21.1%
COc1cccc(NC(=O)C(=O)NCCCn2ccnc2)c1 | 14.3% | -63.9* | 0.8% | ? | 58.2% | 0.0%[57.1 µM]
O=C(O)C[CH2][Ge](=[O])[O][Ge](=[O])[CH2]CC(=O)O | nt | nt | nt | -3.9% | -1.5% | nt
CCn1c2ccccc2c2cc(CN3CCN(Cc4cc(OC)ccc4O)CC3)ccc21 | ? | 14.6 | 8.0% | 52.7% | 1.17µM* | -27.2%
